The record followed here is PubChem BioAssay (NCI).

About 83,000 compounds went through this panel and 20% of them were active in at least one assay; those are over-represented in the sample as a whole.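 Single-dose data. Exposure time 48 hours. Values below 10 considered active.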 The source made the active and inactive calls.

The test system of this assay is MDA-MB-435 melanoma. As to the kind of experiment: NCI-60 one-dose screen, 48 h (100 = growth as untreated, 0 = no growth, -100 = all killed). The settings on record: 10 µM unless noted. How it is done:
Growth inhibition of the MDA-MB-435 human Melanoma tumor cell line is measured as a screen for anti-cancer activity. Cells are grown in 96 well plates and exposed to the test compound for 48 hours. Compounds are tested at a single concentration, which is 10^-5 M for most compounds. The reported endpoint is percent growth (GI% or GIPRCNT), where numbers from 0 - 100% represent growth inhibition, and numbers from -100% - 0 represent cell death. For example, a value of 40 represents 60% growth inhibition. A value of 0 means no net growth occurred over the course of the experiment. A value of -40 indicates 40% of cells at the beginning of the experiment died by the end of the experiment. A value of -100 means all cells are dead at the end of the experiment.
NCI-60 Human Tumor Cell Lines Screen was performed using the standard one-dose NCI protocol, which is described in more detail at https://dtp.cancer.gov/discovery_development/nci-60/default.htm.
Compounds with GIPRCNT values below 10 were considered active. Activity score was based on GIPRCNT using the following formula: […]
Score is 0 for GIPRCNT values of 100 or above, 50 for GIPRCNT values of 0, and 100 for GIPRCNT values of -100.
On to `CCOC(OCC)C(=O)c1ccccc1`, for which the growth is 109% (inactive).
As to `CSc1cnc2ccccc2n1`, the growth was 103% (inactive).
The result for `NC(=O)c1cc2c3ccccc3ccn2c1-c1ccccc1` reads -13.5% (active).
For the molecule `c1ccc(-c2ccc3ccccc3c2)cc1`, the growth was 103% (inactive).
The result for `CCCCCC(=O)OCCC1CCCCC1` reads 100% (inactive); that for `Cc1cc2c(C(C)C)c(O)c(O)c(C=Nc3ccccc3[N+](=O)[O-])c2c(O)c1-c1c(C)cc2c(C(C)C)c(O)c(O)c(C=Nc3ccccc3[N+](=O)[O-])c2c1O`, 109% (inactive); that for `Nc1cc(N)ncn1`, 102% (inactive).
Then `CCOC(=O)c1c[nH][nH]c1=O`, with 104% (inactive); and `CC(=O)c1ccc(C)cc1`, with 112% (inactive).
On to `CCCCNc1ccc(-c2ccc(NCCCC)cc2)cc1`, for which the growth is 40.8% (inactive).
As for `NNc1ncnc2c1ncn2C1OC(CO)C(O)C1O` (stereo not given), the growth is 56.4% (inactive).
Then `Cc1c(Cl)cccc1NC(=S)NC(=O)c1ccccc1`, with 101% (inactive); and `O=C(c1ccccc1)c1ccc(-c2ccc(O)cc2)cc1`, with 9.71% (active).
Then `CCNc1ccc2ccccc2c1N=Nc1ccc(N=Nc2ccccc2)cc1`, with 110% (inactive); and `COc1ccc(/C=N/NC(=O)COCC(=O)N/N=C/c2ccc(OC)cc2)cc1`, with 98.2% (inactive); and `CCNC(=O)OCCc1c2ccccc2nc2ccccc12`, with 118% (inactive).
Then `O=C1Nc2ccccc2/C1=C\c1ccccc1O`, with 82.4% (inactive); and `O=[N+]([O-])c1ccc(-c2nc(N(CCO)CCO)c3ccccc3n2)o1`, with -85.5% (active); and `CC(=O)Oc1c(Cl)cccc1-c1ccccc1`, with 104% (inactive).
Turning to `Clc1ncnc2nc[nH]c12`, the growth was 106% (inactive).
As for `Cc1ccc(NCN2C(=O)c3ccccc3C2=O)c(C)n1`, the growth was 105% (inactive).
The result for `CN(C)c1ccc2nc3ccc(=[N+](C)C)cc-3oc2c1` reads 55.1% (inactive); that for `O=c1[nH]c(=O)c2cc(Cl)cc(Cl)c2[nH]1`, 113% (inactive); that for `O=C(N/N=C\c1ccc(Cl)cc1Cl)c1ccncc1`, 105% (inactive).
Then `COCC(N)=O`, with 105% (inactive).
Regarding `COc1ccc2c(ccc[n+]2C)c1`, the growth was 110% (inactive).
`COc1ccc(C2CCCCC2=O)cc1` (stereo not given): the growth is 103% (inactive).
The result for `CC(=O)C[n+]1ccc(C)cc1Sc1ccccc1C` reads 101% (inactive); that for `Nc1nnc2cc(F)ccc2n1`, 118% (inactive).
Regarding `CC(O)C(F)(F)C(F)(F)C(F)(F)F` (stereo not given), the growth is 110% (inactive).
Regarding `CCOC(=O)C(C#N)=C1CCN(C)CC1`, the growth was 109% (inactive).
`CCNCC(C)(C)O`: the growth is 106% (inactive).
Consider `CCOC(=O)c1c(C)[nH]c(C)c1C=O`, for which the growth is 105% (inactive).
`C=CCNC(=S)N/C=C(/C(=O)c1ccccc1)c1ccccc1`: the growth is 98.6% (inactive).
Take `CC(=O)N=c1ccc2nc3c(cc(N)c4ccccc43)oc-2c1`: the growth is -82.3% (active).
On to `CC(=O)NC(CCC(=O)c1ccccc1)C(=O)O` (stereo not given), for which the growth is 99.2% (inactive).
As to `COC(=O)c1ccc([N+](=O)[O-])c(C)c1`, the growth was 101% (inactive).
Take `O=C1C=C(c2ccccc2)C(O)(c2ccccc2)C1` (stereo not given): the growth is 97.4% (inactive).
In the case of `CC(=O)OC(C)c1cccc(C#N)c1` (stereo not given), the growth is 113% (inactive).
As to `CC(C)c1ccccc1NC(=O)N1CCC(C(C)C)CC1`, the growth was 91.9% (inactive).
